From PubChem BioAssay (Tox21) come the findings set out here.

Assay [1] in a line: Caspase-3/7 induction in CHO-K1 cells by small molecules, qHTS cell viability counter screen (AID 1346979). Further: nearly all actives have a fitted effect of over 35% in size. Further: potency means the concentration at half of the fitted maximal effect. A digest of the protocol: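 Cytotoxicity counter screen run in parallel with the caspase-3/7 assay: CHO-K1 cells, 16hr compound treatment at 37C, then CellTiter-Fluor for 1hr before fluorescence reading.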
Background: qHTS replaces the single test concentration by a dilution series.

A short description of assay [2]: Caspase-3/7 induction in CHO-K1 cells by small molecules, qHTS assay (AID 1346980). Further: nearly all actives have a fitted effect of over 15% in size. A digest of the protocol: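 Wild-type CHO-K1 cells exposed to compounds for 17hr at 37 C, 5% CO2. Caspase-3/7 activity then measured by Caspase-Glo 3/7 luminescence after 30min at room temperature.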
Assay [3] is described as follows: Caspase-3/7 induction in HepG2 cells by small molecules, qHTS cell viability counter screen (AID 1346981). Further: nearly all actives have a fitted effect of over 30% in size. Further: potency means the concentration at half of the fitted maximal effect. The method, boiled down: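 In this quantitative HTS counter screen, compounds delivered in DMSO were left on unmodified HepG2 cells for 16 hr at 37 C. Viability was then determined fluorometrically with CellTiter-Fluor, in parallel with caspase-3/7 induction in the same wells.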

Assay [4] has as its target Nuclear receptor subfamily 1 group I member 2 (Homo sapiens) (UniProt O75469). Kind of assay: Human pregnane X receptor (PXR) small molecule agonists, qHTS assay (AID 1346982). Further: nearly all actives have a fitted effect of over 35% in size. Further: potency means the concentration at half of the fitted maximal effect. The method, boiled down: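 Reporter HepG2 cells expressing PXR-Luc are cultured in charcoal-stripped FBS (5%), treated with compounds for 24 hr at 37 C, and assayed by ONE-Glo luminescence after 30 min at room temperature.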

Assay [5] addresses Cytochrome P450 2D6 (Homo sapiens) (UniProt P10635). Kind of assay: Cytochrome P450 Family 2 Subfamily D Member 6 (CYP2D6) small molecule antagonists: luciferase reporter qHTS assay (AID 1671196). Further: nearly all actives have a fitted effect of over 50% in size. Further: potency means the concentration at half of the fitted maximal effect. The method, boiled down: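 Test chemicals meet CYP2D6 plus proluciferin substrate (10 min, RT); NADPH regenerating solution then drives turnover for 1 h. Detection reagent halts the reaction; luminescence measured after 20 min.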
On the technique in general: Reporter assays use an easily measured gene product as a stand-in for the process of interest.

In assay [6] the target is Cytochrome P450 2C9 (Homo sapiens) (UniProt P11712). Kind of assay: Cytochrome P450 Family 2 Subfamily C Member 9 (CYP2C9) small molecule antagonists: luciferase reporter qHTS assay (AID 1671198). Further: nearly all actives have a fitted effect of over 50% in size. Further: potency means the concentration at half of the fitted maximal effect. A digest of the protocol:
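P450-Glo proluciferin substrate with CYP2C9 enzyme; 10 min RT preincubation, then NADPH regeneration 1 h at 37C; luciferin detection reagent 20 min RT, luminescence in relative luminescence units.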

Assay [7] deals with Voltage-gated inwardly rectifying potassium channel KCNH2 (Homo sapiens) (UniProt Q12809). As to the kind of experiment: Human Ether-a-go-go-Related Gene (hERG) channel small molecule antagonists: fluorescence cell-based qHTS assay (AID 1671200). Further: nearly all actives have a fitted effect of over 50% in size. Further: potency means the concentration at half of the fitted maximal effect. A digest of the protocol:
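Fluorescence at 540 nm emission (480 nm excitation) was recorded kinetically for 2 min at 1-second intervals once the thallium-containing stimulus reached cells previously loaded with FluxOR II dye.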
In general terms: hERG is a cardiac potassium channel; its block is linked to QT prolongation.

The target in assay [8] is Cytochrome P450 3A4 (Homo sapiens) (UniProt P08684). As to the kind of experiment: Cytochrome P450 Family 3 Subfamily A Member 4 (CYP3A4) small molecule antagonists: luciferase reporter qHTS assay (AID 1671201). Further: nearly all actives have a fitted effect of over 50% in size. Further: potency means the concentration at half of the fitted maximal effect. The method, boiled down:
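qHTS, 1536-well. CYP3A4 + proluciferin substrate, cpd 10 min RT → NADPH regen 1 h RT → detection reagent 20 min → luminescence (RLU). Ketoconazole positive control.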

For assay [9], the target named is Cytochrome P450 2C19 (Homo sapiens) (UniProt P33261). Kind of assay: Cytochrome P450 Family 2 Subfamily C Member 19 (CYP2C19) small molecule antagonists: luciferase reporter qHTS assay (AID 1671197). Further: nearly all actives have a fitted effect of over 65% in size. Further: potency means the concentration at half of the fitted maximal effect. A digest of the protocol:
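Enzyme-substrate mix with proluciferin substrate (P450-Glo CYP2C19 system) preincubated with compounds 10 min at room temperature; NADPH regeneration solution added, 37C for 1 h; detection reagent stops reaction, luminescence read after 20 min. Ketoconazole positive control.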

In assay [10] the target is Cytochrome P450 1A2 (Homo sapiens) (UniProt P05177). As to the kind of experiment: Cytochrome P450 Family 1 Subfamily A Member 2 (CYP1A2) small molecule antagonists: luciferase reporter qHTS assay (AID 1671199). Further: nearly all actives have a fitted effect of over 50% in size. Further: potency means the concentration at half of the fitted maximal effect. A digest of the protocol: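 Steps: enzyme-substrate mix dispensed; test compounds and furafylline control pinned in; 10 min room temperature; NADPH regeneration solution added, 1 h; reaction stopped with luciferin detection reagent; luminescence read after 20 min.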

Inconclusive results are not listed. Activity calls are given as the source filed them. The call rests on the fitted dose curve; in most records, active means well fitted curve in the direction sought with a large enough effect in the repeat runs; inconclusive means weak or mixed curves; inactive means no such curve, though single readings can be large; an effect the other way counts as inactive or inconclusive.

Sequence of Cytochrome P450 1A2 (Homo sapiens) (P05177 whole entry, looked up): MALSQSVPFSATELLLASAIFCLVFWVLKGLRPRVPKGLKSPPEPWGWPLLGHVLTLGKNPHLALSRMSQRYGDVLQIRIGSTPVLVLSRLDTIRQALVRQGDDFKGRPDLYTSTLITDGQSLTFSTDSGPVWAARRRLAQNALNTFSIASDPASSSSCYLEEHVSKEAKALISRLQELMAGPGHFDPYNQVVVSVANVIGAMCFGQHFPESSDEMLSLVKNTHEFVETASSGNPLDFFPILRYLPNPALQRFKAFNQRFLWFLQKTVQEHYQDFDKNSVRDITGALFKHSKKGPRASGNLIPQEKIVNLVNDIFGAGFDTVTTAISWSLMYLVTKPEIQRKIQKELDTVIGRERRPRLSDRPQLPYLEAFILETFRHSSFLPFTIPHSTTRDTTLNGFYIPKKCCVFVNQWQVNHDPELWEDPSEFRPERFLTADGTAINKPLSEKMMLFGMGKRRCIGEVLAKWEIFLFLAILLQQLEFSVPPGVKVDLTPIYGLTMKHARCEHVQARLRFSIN
Sequence of Nuclear receptor subfamily 1 group I member 2 (Homo sapiens) (O75469 whole entry, looked up): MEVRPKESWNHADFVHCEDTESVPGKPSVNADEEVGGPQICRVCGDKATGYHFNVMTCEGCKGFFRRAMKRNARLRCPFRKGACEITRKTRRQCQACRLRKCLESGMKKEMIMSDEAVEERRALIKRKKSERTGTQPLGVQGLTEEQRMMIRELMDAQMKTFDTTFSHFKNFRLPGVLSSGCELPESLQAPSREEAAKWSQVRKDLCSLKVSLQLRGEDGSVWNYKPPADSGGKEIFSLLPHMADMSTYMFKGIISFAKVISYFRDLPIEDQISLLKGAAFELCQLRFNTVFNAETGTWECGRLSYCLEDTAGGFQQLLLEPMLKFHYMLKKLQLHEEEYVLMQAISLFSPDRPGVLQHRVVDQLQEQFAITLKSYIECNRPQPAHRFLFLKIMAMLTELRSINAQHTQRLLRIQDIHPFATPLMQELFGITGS
Sequence of Voltage-gated inwardly rectifying potassium channel KCNH2 (Homo sapiens) (Q12809 whole entry, looked up): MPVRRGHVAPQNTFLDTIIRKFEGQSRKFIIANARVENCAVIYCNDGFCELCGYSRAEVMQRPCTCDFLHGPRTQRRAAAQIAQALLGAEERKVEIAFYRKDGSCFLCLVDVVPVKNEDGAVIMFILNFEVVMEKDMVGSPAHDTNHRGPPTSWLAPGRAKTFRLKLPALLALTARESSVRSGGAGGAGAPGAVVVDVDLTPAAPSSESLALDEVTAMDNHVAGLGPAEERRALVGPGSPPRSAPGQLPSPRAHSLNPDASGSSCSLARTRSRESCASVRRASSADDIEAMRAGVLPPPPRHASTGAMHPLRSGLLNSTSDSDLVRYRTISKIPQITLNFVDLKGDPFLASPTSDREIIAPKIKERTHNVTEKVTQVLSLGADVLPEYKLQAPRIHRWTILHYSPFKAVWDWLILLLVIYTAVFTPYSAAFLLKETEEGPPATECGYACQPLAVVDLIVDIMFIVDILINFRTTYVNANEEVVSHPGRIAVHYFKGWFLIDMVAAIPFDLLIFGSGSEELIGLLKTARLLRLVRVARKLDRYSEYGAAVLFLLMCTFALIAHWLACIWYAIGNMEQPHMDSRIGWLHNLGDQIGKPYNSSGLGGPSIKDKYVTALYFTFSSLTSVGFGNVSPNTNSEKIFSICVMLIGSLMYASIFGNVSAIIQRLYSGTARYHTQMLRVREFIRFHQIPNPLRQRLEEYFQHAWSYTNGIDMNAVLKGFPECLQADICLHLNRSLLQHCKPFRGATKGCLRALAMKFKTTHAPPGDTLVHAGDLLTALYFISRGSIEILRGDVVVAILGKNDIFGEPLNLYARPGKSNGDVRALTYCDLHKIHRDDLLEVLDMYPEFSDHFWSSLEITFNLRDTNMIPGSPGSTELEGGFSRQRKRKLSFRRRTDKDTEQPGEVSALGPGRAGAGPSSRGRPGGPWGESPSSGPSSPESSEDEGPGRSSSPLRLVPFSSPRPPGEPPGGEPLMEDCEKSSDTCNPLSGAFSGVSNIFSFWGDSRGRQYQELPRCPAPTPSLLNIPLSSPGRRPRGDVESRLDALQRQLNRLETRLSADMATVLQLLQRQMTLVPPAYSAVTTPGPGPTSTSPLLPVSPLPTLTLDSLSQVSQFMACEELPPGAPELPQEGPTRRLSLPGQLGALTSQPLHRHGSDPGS
Sequence of Cytochrome P450 2C19 (Homo sapiens) (P33261 whole entry, looked up): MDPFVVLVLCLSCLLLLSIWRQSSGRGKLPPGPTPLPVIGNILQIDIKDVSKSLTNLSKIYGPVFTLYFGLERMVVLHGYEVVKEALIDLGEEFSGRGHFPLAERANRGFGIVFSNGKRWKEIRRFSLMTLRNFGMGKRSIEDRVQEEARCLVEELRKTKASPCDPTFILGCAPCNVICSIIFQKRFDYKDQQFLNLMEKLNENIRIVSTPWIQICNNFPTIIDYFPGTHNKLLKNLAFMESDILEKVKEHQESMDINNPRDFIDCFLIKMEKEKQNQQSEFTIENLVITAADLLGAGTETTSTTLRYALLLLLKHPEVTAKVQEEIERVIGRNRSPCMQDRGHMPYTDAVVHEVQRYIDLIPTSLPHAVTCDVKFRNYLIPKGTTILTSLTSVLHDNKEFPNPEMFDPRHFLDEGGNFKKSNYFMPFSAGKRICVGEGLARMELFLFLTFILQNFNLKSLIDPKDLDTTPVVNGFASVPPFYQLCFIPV
Sequence of Cytochrome P450 2C9 (Homo sapiens) (P11712 whole entry, looked up): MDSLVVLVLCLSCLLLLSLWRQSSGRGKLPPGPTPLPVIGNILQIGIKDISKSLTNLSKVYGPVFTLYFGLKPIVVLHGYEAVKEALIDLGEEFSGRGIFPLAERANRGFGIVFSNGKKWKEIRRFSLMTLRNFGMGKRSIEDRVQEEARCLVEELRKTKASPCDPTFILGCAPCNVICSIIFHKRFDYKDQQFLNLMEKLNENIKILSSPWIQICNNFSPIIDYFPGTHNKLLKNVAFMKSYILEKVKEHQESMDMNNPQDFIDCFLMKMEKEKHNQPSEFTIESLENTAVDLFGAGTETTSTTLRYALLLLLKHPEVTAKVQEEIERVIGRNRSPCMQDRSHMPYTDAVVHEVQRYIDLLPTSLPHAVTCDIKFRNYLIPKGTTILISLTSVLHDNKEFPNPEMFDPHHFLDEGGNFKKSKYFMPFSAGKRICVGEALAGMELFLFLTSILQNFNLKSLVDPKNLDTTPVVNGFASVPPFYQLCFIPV
Sequence of Cytochrome P450 2D6 (Homo sapiens) (P10635 whole entry, looked up): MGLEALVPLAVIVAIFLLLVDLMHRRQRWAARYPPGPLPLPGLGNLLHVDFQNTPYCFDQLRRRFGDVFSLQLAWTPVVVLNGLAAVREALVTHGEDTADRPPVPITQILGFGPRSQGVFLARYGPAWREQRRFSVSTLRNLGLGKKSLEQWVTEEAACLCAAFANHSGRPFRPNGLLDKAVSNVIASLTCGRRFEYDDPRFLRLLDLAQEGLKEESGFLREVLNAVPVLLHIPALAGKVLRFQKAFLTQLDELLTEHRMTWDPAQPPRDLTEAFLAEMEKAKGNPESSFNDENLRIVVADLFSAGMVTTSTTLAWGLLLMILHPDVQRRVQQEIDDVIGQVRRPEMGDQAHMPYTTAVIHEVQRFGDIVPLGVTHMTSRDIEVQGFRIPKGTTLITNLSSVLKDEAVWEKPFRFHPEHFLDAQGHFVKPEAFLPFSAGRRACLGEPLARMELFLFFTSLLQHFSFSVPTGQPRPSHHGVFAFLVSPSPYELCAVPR
Sequence of Cytochrome P450 3A4 (Homo sapiens) (P08684 whole entry, looked up): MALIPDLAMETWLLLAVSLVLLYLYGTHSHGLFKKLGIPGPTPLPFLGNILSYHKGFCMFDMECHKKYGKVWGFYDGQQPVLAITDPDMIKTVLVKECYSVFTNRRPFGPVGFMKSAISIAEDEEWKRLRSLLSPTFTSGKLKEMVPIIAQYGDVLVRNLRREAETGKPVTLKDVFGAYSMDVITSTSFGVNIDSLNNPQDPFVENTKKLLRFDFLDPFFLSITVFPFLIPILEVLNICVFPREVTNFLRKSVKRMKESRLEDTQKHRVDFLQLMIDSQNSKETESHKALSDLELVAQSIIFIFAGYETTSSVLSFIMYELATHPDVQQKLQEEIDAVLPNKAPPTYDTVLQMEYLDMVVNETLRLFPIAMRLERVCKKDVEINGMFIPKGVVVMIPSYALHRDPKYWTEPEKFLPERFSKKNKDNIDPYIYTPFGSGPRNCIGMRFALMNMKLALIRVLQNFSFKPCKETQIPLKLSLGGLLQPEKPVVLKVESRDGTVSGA

For the molecule `CCCCOC(=O)C(C)CC` (centres undefined), the Potency entry in [1], in [2], in [3], in assay [4], in assay [5] and in assay [6] was “inactive” throughout. For the same molecule, the Potency result in assay [7] and in [8] was “inactive” throughout.

As to `Clc1nc2ccccc2s1`, the Potency entry in [1], in assay [2], in [3], in [4], in assay [5] and in assay [9] was “inactive” in each case. In addition, the Potency entry in assay [6] and in assay [7] was “inactive” in each case.

Consider `CC1(C)C(=O)N(CO)C(=O)N1CO`, for which the Potency entry in [1], in assay [2], in assay [3], in assay [4], in assay [5] and in [9] was “inactive” throughout. Further, the Potency result in assay [6], in assay [7] and in assay [8] was “inactive” in each case.

On to `Cc1ccc(O)cn1`, for which the Potency result in assay [1], in assay [2], in assay [3], in assay [4], in assay [9] and in [6] was “inactive” each time. The Potency result in assay [10] and in assay [7] was “inactive” in each case.

Take `CCCCCCCCCCc1ccccc1`: the Potency entry in [1], in assay [2], in assay [3], in assay [4], in assay [5] and in [9] was “inactive” throughout. For the same molecule, the Potency entry in [6] and in [8] was “inactive” each time.

For `CCc1cccc(CC)c1N(COC)C(=O)CS(=O)(=O)O`, the Potency result in assay [1], in assay [2], in [3], in assay [4], in assay [5] and in assay [9] was “inactive” each time. The Potency entry in assay [10] and in assay [7] was “inactive” each time.

In the case of `CCCCCCC(C)OC(=O)COc1nc(F)c(Cl)c(N)c1Cl` (centres undefined), the Potency entry in [1], in assay [2], in [3] and in assay [4] was “inactive” each time. The Potency is 4.48 µM (active) in assay [9]; 17.8 µM (active) in assay [6]; 5.64 µM (active) in assay [10]; 38.9 µM (active) in assay [7]; 7.96 µM (active) in assay [8].

For `CCC(C)c1cc([N+](=O)[O-])cc([N+](=O)[O-])c1OC(=O)OC(C)C` (centres undefined), the Potency in assay [1] is 61.1 µM (active); in assay [3], 61.1 µM (active); in assay [4] it was 61.1 µM (active); in assay [9] it was 11.2 µM (active); in [6] it was 35.6 µM (active); in assay [10], 2.52 µM (active). Besides, the Potency result in assay [2] and in assay [7] was “inactive” in each case.

As for `CCCCCCCC/C=C/CCCOC(C)=O`, the Potency result in [1], in assay [2], in assay [3], in assay [4], in assay [5] and in [7] was “inactive” throughout. Besides, in assay [8], the Potency result is “inactive”. Further, in assay [9], the Potency is 31.7 µM (active).

For `CC(C)(C)c1cc(CCC(=O)NCCCCCCNC(=O)CCc2cc(C(C)(C)C)c(O)c(C(C)(C)C)c2)cc(C(C)(C)C)c1O`, the Potency entry in assay [1], in assay [2], in [3], in assay [4], in assay [5] and in assay [10] was “inactive” throughout. Further, the Potency result in [7] was “inactive”. The Potency in [6] is 1.42 µM (active).

Consider `CCOCN(C(=O)CS(=O)(=O)O)c1c(C)cccc1CC`, for which the Potency entry in assay [1], in assay [2], in assay [3], in assay [4], in assay [5] and in assay [10] was “inactive” in each case. In addition, the Potency entry in assay [7] is “inactive”.

In the case of `O=C(O)CCCCCCC(=O)O`, the Potency entry in assay [1], in [2], in assay [3], in [4], in [6] and in assay [7] was “inactive” each time. The Potency entry in assay [8] is “inactive”. Moreover, the Potency in assay [5] was 35.9 µM (active).

For `CC(C)c1ccccc1N`, the Potency entry in assay [1], in assay [2], in [3], in assay [5], in [10] and in [7] was “inactive” each time. Also, the Potency in assay [4] is 61.1 µM (active); in [9], 39.9 µM (active); in assay [8], 28.3 µM (active).

Consider `CC(C)(C)c1n[nH]c(=O)n(N)c1=O`, for which the Potency entry in assay [1], in assay [2], in assay [3], in assay [4], in assay [5] and in assay [9] was “inactive” throughout. Further, the Potency result in assay [6], in assay [10], in assay [7] and in assay [8] was “inactive” throughout.

Turning to `OCCC(O)CO` (centres undefined), the Potency result in assay [1], in [2], in [3], in assay [4], in assay [5] and in assay [9] was “inactive” in each case. For the same molecule, the Potency entry in [6], in assay [10], in [7] and in assay [8] was “inactive” in each case.

For the molecule `C/C=C/CO`, the Potency entry in [1], in assay [2], in [3], in assay [4], in [5] and in assay [9] was “inactive” each time. The Potency entry in assay [6], in assay [7] and in assay [8] was “inactive” in each case.

On to `COc1nccnc1CC(C)C`, for which the Potency result in [1], in assay [2], in assay [3], in [4], in [5] and in assay [9] was “inactive” throughout. For the same molecule, the Potency result in assay [6], in [7] and in assay [8] was “inactive” each time.
